This is a sample that favours compounds with a hit; in the whole collection about 4.2% have one here.
uPA surface inh – blocks generation of uPA at the cell surface; cell surface uPA generation assay, qHTS; Potency, µM (highest dose often 38.3 µM), for inactives: at the top dose activity change, negative = inhibition, actives largely listed as inhibitors; hit rate 0.31% among 330,000; AID 540303; active means well fitted inhibition curve with a large enough effect; inconclusive means small, poorly fitted or top-dose-only effect; inactive means no such curve, though single readings can be large or run the other way; tested in mouse RAW 264.7 cells; further: potency means the concentration at half of the fitted maximal effect; on the % scale 0 is the no-effect control and ±100 the full control effect; nearly all actives have a fitted effect of over 55% in size
Sfp inh – blocks B. subtilis Sfp PPTase activity. Potency, µM, for inactives: largest response in the series, negative = inhibition, usual class: inhibitors. Biochemical Sfp PPTase activity, qHTS. Q9F4F7. AID 1490. hit rate 3.5% among 310,000;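 further: the enzyme is Sfp with the accession as filed and its product quenches rhodamine fluorescence; potency means the concentration at half of the fitted maximal effect; 0% = enzyme reaction without inhibitor and -100% = no enzyme wells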
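Buffer: 50 mM Hepes-Na pH 7.6, 10 mM MgCl2, 0.01% Nonidet P-40, 0.01% BSA. Enzyme 15 nM, pre-exposed to compound 15 min; substrates then added and fluorescence change tracked over 30 min.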
TCR act – activates T cell receptor signaling | primary human leukocytes, anti-CD3, IL-2 HTRF, 48 h | Potency, µM (highest dose often 9.22 µM), inactives show top-dose activation of IL-2 secretion, most hits filed as activators | 330,000 tested, under 10 active | AID 504894; further: % of control where 0% means no effect
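IL-2 produced over 48 hr by a-CD3 bead-stimulated primary human leukocytes exposed to compounds was detected with a homogeneous time-resolved FRET immunoassay, 665nm acceptor signal after 320nm excitation.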
ClpP mod – qHTS Assay for Activators of ClpP; hit rate 1.9% among 340,000; ATP-dependent Clp protease proteolytic subunit (Bacillus subtilis (strain 168)), P80244; purified B. subtilis ClpP, FRET peptide cleavage, 20 min; Potency, µM (titrated, usually from 57.5 µM), for the others: top-dose activity change, negative = active; AID 651965, 2013; active means well fitted falling curve with a large enough effect; inconclusive means small, poorly fitted or top-dose-only effect; inactive means no such curve, though single readings can be large or run the other way; further: potency means the concentration at half of the fitted maximal effect; the source files actives as falling curves though it sought activators and does not explain the sign; nearly all actives have a fitted effect of over 65% in size
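Buffer: 100 mM Tris/HCl pH8, 100 mM KCl, 0.05% low protease BSA, 2.5% glycerol, 0.01% Tween-20. ClpP 10 microg/mL final; 20 min RT; delta FRET normalized to ADEP and DMSO controls.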
Starred values were filed as active, the others as inactive; ? = inconclusive; nt = not tested or not shown; [ ] = dose if it differs, or a comment. Unless noted, the call rests on the fitted dose curve; in most records, active means well fitted curve in the direction sought with a large enough effect; inconclusive means small, poorly fitted or top-dose-only effect, or another doubt; inactive means no such curve, though single readings can be large; an effect the other way counts as inactive or inconclusive.

SMILES | uPA surface inh | Sfp inh | TCR act | ClpP mod
C/C(=N\Nc1ccc(C(=O)O)cc1)c1ccc(Cl)s1 | 5.6% | 10µM* | -0.7% | 0.8%
CC(C)c1ccc(N2CCN(C(=O)c3ccccc3NC(=O)/C=C\C(=O)O)CC2)cc1 | 5.0% | 79.4µM* | 4.8% | -2.5%
O=C(O)c1ccc2nc(-c3cc4cc(Cl)ccc4oc3=O)[nH]c2c1 | nt | nt | nt | -28.0%
O=C(CC1Nc2cccc3cccc(c23)NC1=O)Nc1ccccc1 (stereo not given) | 2.1% | 17.8µM* | -3.1%[46.1 µM] | -2.0%
Cc1ccc2nc(COc3ccc(Cl)cc3)cc(=O)n2c1 | 7.7% | 2.4% | -3.3% | ?
Cc1cc(=O)oc2cc(OC(C)C(=O)O)c(Cl)cc12 (stereo not given) | 7.3% | 21.2% | -25.1% | 28.2µM*
Cc1cc(C)cc(OCC(=O)Nc2ccc(N3CCCC3)cc2)c1 | 5.3% | 56.2µM* | 3.1% | 1.2%
O=c1c(-c2cc(F)cc(F)c2)nc2cnc(N3CCNCC3)nc2n1Cc1cccs1 | nt | 35.5µM* | nt | nt
CC1=C(c2ccc(C)c(C)c2)S(=O)(=O)N(Cc2ccc(C(=O)NCc3ccccc3F)cc2)C1=O | nt | nt | nt | 14.1µM*
CCc1ccc2[nH]c(=O)c(CN(CC3CCCO3)C(=S)NCc3ccco3)cc2c1 (stereo not given) | -17.3% | 3.55µM* | -1.3% | -7.8%
CCCCn1nc(C(=O)NCC(c2cccs2)N2CCOCC2)c2ccccc2c1=O (stereo not given) | 11.2µM* | nt | -1.9% | -0.9%
Cc1ccccc1NS(=O)(=O)c1ccc(OCC(=O)N2CCCC2)cc1 | -3.8% | 2.3% | 10.2% | 28.2µM*
CN1/C(=C\C=C2/SC(=S)N(CC(=O)O)C2=O)C(C)(C)c2ccccc21 | -0.1% | 22.4µM* | -9.0% | nt
Cc1cc(C)c(Cn2c(CCNC(=O)c3ccco3)nc3ccccc32)c(C)c1 | nt | nt | nt | 1.0%
CCN(CC)S(=O)(=O)c1cccc(C(=O)Nc2sc3c(c2C#N)CCC(C)C3)c1 (stereo not given) | nt | nt | nt | 3.2%
COc1ccc(N2C3=C(CC4=C2CC(C)(C)CC4=O)C(=O)CC(C)(C)C3)cc1 | ? | 17.8µM* | 14.6% | -13.5%
CCOC(=O)Cc1csc(NS(=O)(=O)c2ccc(OC)cc2)n1 | 1.5% | 15.6% | 2.2% | nt
CC1CCCN(c2nc(-c3cccnc3)nc3scc(-c4ccccc4)c23)C1 (stereo not given) | 1.4% | -28.1% | 2.1%[46.1 µM] | 14.1µM*
CCC(=Nc1ccc(N)cc1)C1=C(O)C(C(=O)OC)C(C)(C)CC1=O (stereo not given) | -4.1% | 44.7µM* | 5.7% | -7.8%
Cc1ccc2cc(CN(CC3CCCO3)C(=S)NCc3ccco3)c(=O)[nH]c2c1C (stereo not given) | -22.1% | 31.6µM* | 7.5%[46.1 µM] | -2.8%
Cc1cccc(OCCn2c(CCNC(=O)C3CCCCC3)nc3ccccc32)c1 | nt | nt | nt | -0.3%
CCc1ccc(N2C(=O)C(Cl)=C(N3CCCCCC3)C2=O)cc1 | -12.4% | -1.6% | 6.1% | 1.5%
C(=NN=Cc1c[nH]c2ccccc12)c1c[nH]c2ccccc12 | nt | nt | nt | -0.2%
CCOC(=O)CCNC(=O)N1CCC(CCC(=O)NCc2ccc(F)cc2)CC1 | 1.0% | 14.0% | -2.2% | 0.6%
CCN(CC)c1nc(NC2CCN(C)CC2)c2cc(OC)c(OC)cc2n1 | nt | nt | nt | 4.0%
SMILES | uPA surface inh | Sfp inh | TCR act | ClpP mod
CCC(=O)Oc1ccc2c(C)cc(=O)oc2c1C | 6.4% | 4.6% | -5.2% | 52.0%
CCOC(=O)Nc1sc(NS(=O)(=O)c2ccccc2)nc1C | 6.7% | ? | -6.8% | -1.0%
Cc1cccc(CC(Cc2nc3ccccc3[nH]2)c2nc3ccccc3[nH]2)c1 (stereo not given) | 4.5% | 39.8µM* | 11.2% | -5.2%
[N-]=C=C1C(=S)NC(=O)[C@H]([n+]2ccccc2)[C@H]1c1ccc(Cl)cc1 | -1.1% | -10.2% | -3.4% | nt
Cc1ccc(-c2c(C#N)c(N)nc3c2CCCC3)o1 | -2.0% | 1.0% | -1.0% | 4.5%
Cc1ccc(N2C(=O)CC(Cc3ccc(Cl)cc3)C2=O)cc1 (stereo not given) | 4.1% | 12.5% | nt | 7.08µM*
NS(=O)(=O)c1ccc(NC(=S)N2CCN(c3ccccc3Cl)CC2)cc1 | 0.6% | 24.6% | -10.8%[46.1 µM] | 1.4%
Cc1cc(C)c(Cn2c(=O)n(CCCCC(=O)NCc3ccccc3Cl)c(=O)c3ccccc32)c(C)c1 | nt | nt | nt | -7.6%
CCN1/C(=C/C=C/c2sc3ccccc3[n+]2CC)Sc2ccccc21 | -11.8% | 79.4µM* | -11.1% | 0.9%
CCc1ccc(NC(=O)Cn2c(=O)n(CCC(=O)NCCc3ccc(Cl)cc3)c(=O)c3ccccc32)cc1 | nt | nt | nt | -3.0%
CCCCNC(=O)C[C@@H]1C[C@@]2(C(=O)OCC)CCCC=C2N(Cc2ccc3c(c2)OCO3)C1=O | nt | nt | nt | 3.0%
CN(C)c1ccc(/C=C(\C#N)c2ccccc2)cc1 | 0.891µM* | -9.9% | 8.0% | 1.6%
COc1cc2nc(CC(O)c3nc4cc(OC)c(OC)cc4[nH]3)[nH]c2cc1OC (stereo not given) | nt | nt | nt | -10.8%
CCCCCn1c(=O)[nH]c2cc(C(=O)N3CCN(c4cccc(Cl)c4)CC3)ccc2c1=O | nt | nt | nt | -1.1%
CCOc1ccc(C2C(C(=O)Nc3ccccc3)=C(C)N=c3s/c(=C/c4cccc(OCC(=O)O)c4)c(=O)n32)cc1 (stereo not given) | -0.3% | 79.4µM* | 5.2% | nt
CN1CCCC(C)(C(=O)Nc2ccc(-n3cccc3)cc2)C1 (stereo not given) | nt | nt | nt | -0.3%
CC1CCN(C(=S)c2ccc([N+](=O)[O-])cc2)CC1 | 1.7% | 44.7µM* | 2.6%[46.1 µM] | 1.6%
S=c1[nH]ncn1/N=C/c1cccs1 | 1.6% | -24.2% | 9.8% | -0.2%
Cn1c(=O)c2[nH]c(=S)n(Cc3ccccc3)c2n(C)c1=O | 4.3% | nt | -16.8% | nt
CCCOc1ccc(C2C(=O)N(C3CCC(C)CC3)CC(=O)N2Cc2cccc(OC)c2)cc1OC (stereo not given) | nt | nt | nt | 1.5%
CN(C)/N=C/c1ccc([N+](=O)[O-])cc1[N+](=O)[O-] | nt | 56.2µM* | -10.3% | -1.7%
Cc1ccc(C)c(-n2c3nc(=O)[nH]c(=O)c-3cc3cc([N+](=O)[O-])ccc32)c1 | -10.2% | 50.1µM* | 3.4% | -12.3%
N#Cc1c(N)n(CCc2ccc(F)cc2)c2nc3ccccc3nc12 | -1.1% | 11.8% | -6.3% | 31.6µM*
Nc1ccc(/C=C/c2cc(Cl)nc3ccccc23)cc1 | nt | nt | nt | 0.8%
Cc1c(C#N)c2ncnc(-c3ccccc3)c2n1-c1ccccc1 | -2.5% | 2.8% | 0.8% | 35.5µM*
SMILES | uPA surface inh | Sfp inh | TCR act | ClpP mod
CCOC(=O)c1sc(NC(=O)CSc2nnc(Cc3ccccc3)o2)c(C#N)c1C | -8.6% | 3.16µM* | -7.2% | -0.6%
O=C(Cn1cnnn1)Nc1ccccc1Cc1ccccc1 | 1.8% | 6.8% | -5.1% | 28.2µM*
C#CCSc1nnc(-c2sc(-c3ccccc3)nc2C)n1C | 1.5% | 20.6% | 4.4% | 17.8µM*
O=[N+]([O-])c1c(Nc2cccc(O)c2)cc(Cl)c2nonc12 | -11.8% | 56.2µM* | -25.9% | nt
COC(=O)c1ccccc1OC(=O)c1cc2ccccc2oc1=O | -0.3% | -1.4% | 2.2% | nt
Nc1[nH]c(=S)nc2nnsc12 | nt | nt | nt | 0.1%

High-throughput results as filed in PubChem BioAssay.
